Measured values: PubChem BioAssay (Tox21)
Records with an inconclusive call do not appear. Calls of active or inactive are those of the source. Unless noted, the call rests on the fitted dose curve; in most records, active means well fitted curve in the direction sought with a large enough effect in the repeat runs; inconclusive means weak or mixed curves; inactive means no such curve, though single readings can be large; an effect the other way counts as inactive or inconclusive.

Experiments:
[1] = qHTS assay to identify small molecule that activate the aryl hydrocarbon receptor (AhR) signaling pathway - cell viability counter screen (AID 743086);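 further: HepG2 liver cells carrying the AhR DRE luciferase reporter; series mostly up to about 70 µM; nearly all actives have a fitted effect of over 45% in size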
In short: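 HepG2-AhR-luc (HG2L7.5c1) cells, 4000/well, treated 24 h at 37 C with compound; viability measured as CellTiter-Fluor fluorescence after 30 min in the same wells as the luciferase read.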

[2] = molecular target: Peroxisome proliferator-activated receptor gamma (Homo sapiens) (UniProt P37231); assay: qHTS assay to identify small molecule agonists of the peroxisome proliferator-activated receptor gamma (PPARg) signaling pathway (AID 743094; active means well fitted activation curve with a large enough effect in the signal ratio in the repeat runs, not every such curve was filed as active; the % refers to the signal ratio)
Peroxisome proliferator-activated receptor gamma (Homo sapiens), sequence (P37231 whole entry, looked up): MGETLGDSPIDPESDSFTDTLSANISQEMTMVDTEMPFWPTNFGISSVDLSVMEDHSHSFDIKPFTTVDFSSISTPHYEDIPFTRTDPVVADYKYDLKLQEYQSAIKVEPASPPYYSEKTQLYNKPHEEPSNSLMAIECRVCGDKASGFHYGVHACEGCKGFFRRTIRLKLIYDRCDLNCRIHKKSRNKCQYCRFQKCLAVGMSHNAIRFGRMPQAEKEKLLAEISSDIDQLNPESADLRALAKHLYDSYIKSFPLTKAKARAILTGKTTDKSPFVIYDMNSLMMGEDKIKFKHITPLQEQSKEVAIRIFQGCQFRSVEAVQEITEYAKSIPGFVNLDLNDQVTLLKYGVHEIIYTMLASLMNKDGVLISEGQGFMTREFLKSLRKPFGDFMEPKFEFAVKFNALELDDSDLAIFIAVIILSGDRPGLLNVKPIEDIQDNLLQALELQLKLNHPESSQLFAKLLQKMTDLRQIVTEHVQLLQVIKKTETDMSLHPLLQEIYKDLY
In short: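 Reporter activation was scored by fluorescence of cleaved LiveBLAzer B/G substrate (1 h, room temperature) in PPARg-bla HEK293H cells previously treated 17 h at 37C with DMSO-dissolved compounds.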

[3] = molecular target: Peroxisome proliferator-activated receptor gamma (Homo sapiens) (UniProt P37231); assay: qHTS assay to identify small molecule antagonists of the peroxisome proliferator-activated receptor gamma (PPARg) signaling pathway (AID 743191; calls by dose curve; further: series mostly up to about 63 µM; nearly all actives have a fitted effect of over 30% in size)
In short: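 GeneBLAzer PPARg UAS-bla HEK293H cells, 5 h post-plating, exposed to compounds 17 h at 37C. LiveBLAzer B/G FRET substrate added for 1 h at room temperature; beta-lactamase reporter read by fluorescence intensity.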

[4] = qHTS assay to identify small molecule antagonists of the peroxisome proliferator-activated receptor gamma (PPARg) signaling pathway - cell viability counter screen (AID 743194); further: nearly all actives have a fitted effect of over 55% in size
In short: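 Cytotoxicity counter screen in PPARg-bla HEK293H cells, same wells as reporter assay. Compounds plus 50 nM rosiglitazone (final) for 17 h at 37 C, then viability read by CellTiter-Glo luminescence.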

[5] = qHTS assay for small molecule agonists of the antioxidant response element (ARE) signaling pathway (AID 743202; active means well fitted activation curve with a large enough effect in the signal ratio in the repeat runs, not every such curve was filed as active; the % refers to the signal ratio)
In short: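 HepG2 ARE-bla reporter line, 2,000 cells/well; 5 h preincubation 37 C/5% CO2; compound (DMSO) 16 h 37 C; B/G FRET substrate 2 h RT; fluorescence intensity.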

[6] = qHTS assay for small molecule agonists of the antioxidant response element (ARE) signaling pathway - cell viability counter screen (AID 743203; calls by dose curve; further: nearly all actives have a fitted effect of over 55% in size)
In short: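 Viability counter screen: stably transfected ARE-bla HepG2 line, 16 hrs compound exposure at 37C/5% CO2, ATP-based CellTiter-Glo luminescence measured in the reporter wells.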

[7] = qHTS assay for small molecule activators of the heat shock response signaling pathway - cell viability counter screen (AID 743209); further: nearly all actives have a fitted effect of over 50% in size
In short: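 Viability of HSE-bla HeLa cells is measured with CellTiter-Glo in the wells already used for the reporter read. Compound exposure lasts 5 h at 37 C, and luminescence is read after 30 min at room temperature.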

[8] = qHTS assay for small molecule activators of the heat shock response signaling pathway (AID 743210; active means well fitted activation curve with a large enough effect in the signal ratio in the repeat runs, with a control signal flat, not every such curve was filed as active; the % refers to the signal ratio;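 further: HeLa cells with beta-lactamase reporter driven by heat shock elements; series mostly up to about 63 µM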)
In short: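 Beta-lactamase reporter read-out: FRET substrate fluorescence after 2.5 h at RT, following 5 h compound treatment at 37 C of HeLa cells carrying HSE-driven bla reporter; quantitative HTS format.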

[9] = qHTS assay to identify small molecule agonists of the peroxisome proliferator-activated receptor delta (PPARd) signaling pathway - cell viability counter screen (AID 743211); further: nearly all actives have a fitted effect of over 55% in size
In short: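 Tox21 library compounds, delivered in DMSO, were incubated 17 h with PPARd-bla HEK293H cells; cytotoxicity was taken from CellTiter-Glo luminescence read 30 min after reagent addition.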

[10] = molecular target: Peroxisome proliferator-activated receptor delta (Homo sapiens) (UniProt Q03181); assay: qHTS assay to identify small molecule agonists of the peroxisome proliferator-activated receptor delta (PPARd) signaling pathway (AID 743212; calls by dose curve)
Peroxisome proliferator-activated receptor delta (Homo sapiens), sequence (Q03181 whole entry, looked up): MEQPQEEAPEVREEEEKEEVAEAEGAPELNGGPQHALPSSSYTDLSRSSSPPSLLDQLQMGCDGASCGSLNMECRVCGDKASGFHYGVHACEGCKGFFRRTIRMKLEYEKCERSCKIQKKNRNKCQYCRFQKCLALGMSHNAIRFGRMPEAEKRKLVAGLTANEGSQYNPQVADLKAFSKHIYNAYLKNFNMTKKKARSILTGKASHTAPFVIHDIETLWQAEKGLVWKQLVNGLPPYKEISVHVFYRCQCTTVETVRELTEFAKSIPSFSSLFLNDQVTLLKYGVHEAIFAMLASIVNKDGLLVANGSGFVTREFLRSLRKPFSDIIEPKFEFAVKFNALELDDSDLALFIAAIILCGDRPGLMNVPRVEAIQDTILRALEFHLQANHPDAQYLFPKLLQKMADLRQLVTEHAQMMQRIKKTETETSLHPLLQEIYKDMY
In short: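 Read-out: beta-lactamase FRET fluorescence after 2 h room-temperature incubation with LiveBLAzer B/G substrate. Cells were HEK293H carrying a UAS-bla reporter for PPARd, treated at 37 C with DMSO-dissolved compounds.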

[11] = molecular target: Peroxisome proliferator-activated receptor delta (Homo sapiens) (UniProt Q03181); assay: qHTS assay to identify small molecule antagonists of the peroxisome proliferator-activated receptor delta (PPARd) signaling pathway (AID 743215; active means well fitted inhibition curve with a large enough effect in the signal ratio in the repeat runs, not every such curve was filed as active; the % refers to the signal ratio;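 further: cells stimulated with agonist L165041 at 300 nM final during compound exposure; series mostly up to about 62 µM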)
In short: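 Plated HEK293H PPARd-bla cells rested 5 h at 37 C and 5% CO2. Compound, then agonist L165041 at 300 nM final, was added; 17 h at 37 C followed. Substrate loading, 2 h room temperature, fluorescence measured.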

[12] = qHTS assay to identify small molecule agonists of the farnesoid-X-receptor (FXR) signaling pathway - cell viability counter screen (AID 743218); further: nearly all actives have a fitted effect of over 45% in size
In short: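 Viability of FXR-bla HEK 293T cells is measured by ATP-based CellTiter-Glo luminescence following 16 h compound treatment at 37 C and a prior 2 h room-temperature beta-lactamase substrate step.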

[13] = qHTS assay to identify small molecule antagonists of the farnesoid-X-receptor (FXR) signaling pathway - cell viability counter screen (AID 743221; active means well fitted cell-killing curve with a large enough effect in the repeat runs, not every such curve was filed as active; further: nearly all actives have a fitted effect of over 50% in size)
In short: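 Cytotoxicity is taken from ATP luminescence (CellTiter-Glo, 30 min, room temperature) in FXR-bla HEK 293T cells previously incubated 16 h at 37 C with compound and chenodeoxycholic acid at 50 uM final.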

[14] = molecular target: Vitamin D3 receptor (Homo sapiens) (UniProt P11473); assay: qHTS assay to identify small molecule agonists of the vitamin D receptor (VDR) signaling pathway (AID 743222; calls by dose curve)
Vitamin D3 receptor (Homo sapiens), sequence (P11473 whole entry, looked up): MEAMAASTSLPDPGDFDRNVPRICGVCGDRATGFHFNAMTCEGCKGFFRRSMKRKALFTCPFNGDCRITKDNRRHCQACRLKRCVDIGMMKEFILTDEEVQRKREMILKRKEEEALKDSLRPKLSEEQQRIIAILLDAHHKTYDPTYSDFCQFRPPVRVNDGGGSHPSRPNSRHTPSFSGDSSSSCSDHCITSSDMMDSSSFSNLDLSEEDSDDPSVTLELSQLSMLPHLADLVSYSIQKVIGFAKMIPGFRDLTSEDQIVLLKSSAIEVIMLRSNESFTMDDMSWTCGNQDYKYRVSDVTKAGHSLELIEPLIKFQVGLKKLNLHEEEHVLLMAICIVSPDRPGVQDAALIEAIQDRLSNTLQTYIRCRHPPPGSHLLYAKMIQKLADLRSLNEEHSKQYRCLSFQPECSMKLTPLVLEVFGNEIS
In short: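 Fluorescence from cleaved LiveBLAzer B/G FRET substrate served as readout. VDR-bla cells had been treated 16 h at 37C with test compounds in DMSO, following a 4 h settling period, and substrate was loaded for 2 h at RT.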

[15] = molecular target: Vitamin D3 receptor (Homo sapiens) (UniProt P11473); assay: qHTS assay to identify small molecule antagonists of the vitamin D receptor (VDR) signaling pathway (AID 743223; active means well fitted inhibition curve with a large enough effect in the signal ratio in the repeat runs, not every such curve was filed as active; the % refers to the signal ratio)
In short: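 Quantitative HTS in VDR-bla reporter cells stimulated with 1alpha,25-dihydroxyvitamin D3, 3 nM final. Compound exposure 16 h, 37C, 5% CO2. Read-out: beta-lactamase FRET substrate fluorescence, 2 h RT.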

[16] = molecular target: Aryl hydrocarbon receptor (Homo sapiens) (UniProt P35869); assay: qHTS assay to identify small molecule that activate the aryl hydrocarbon receptor (AhR) signaling pathway (AID 743085);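 further: HG2L7.5c1 human HepG2 liver cells with stably integrated DRE-driven firefly reporter; series mostly up to about 70 µM; nearly all actives have a fitted effect of over 15% in size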
Aryl hydrocarbon receptor (Homo sapiens), sequence (P35869 whole entry, looked up): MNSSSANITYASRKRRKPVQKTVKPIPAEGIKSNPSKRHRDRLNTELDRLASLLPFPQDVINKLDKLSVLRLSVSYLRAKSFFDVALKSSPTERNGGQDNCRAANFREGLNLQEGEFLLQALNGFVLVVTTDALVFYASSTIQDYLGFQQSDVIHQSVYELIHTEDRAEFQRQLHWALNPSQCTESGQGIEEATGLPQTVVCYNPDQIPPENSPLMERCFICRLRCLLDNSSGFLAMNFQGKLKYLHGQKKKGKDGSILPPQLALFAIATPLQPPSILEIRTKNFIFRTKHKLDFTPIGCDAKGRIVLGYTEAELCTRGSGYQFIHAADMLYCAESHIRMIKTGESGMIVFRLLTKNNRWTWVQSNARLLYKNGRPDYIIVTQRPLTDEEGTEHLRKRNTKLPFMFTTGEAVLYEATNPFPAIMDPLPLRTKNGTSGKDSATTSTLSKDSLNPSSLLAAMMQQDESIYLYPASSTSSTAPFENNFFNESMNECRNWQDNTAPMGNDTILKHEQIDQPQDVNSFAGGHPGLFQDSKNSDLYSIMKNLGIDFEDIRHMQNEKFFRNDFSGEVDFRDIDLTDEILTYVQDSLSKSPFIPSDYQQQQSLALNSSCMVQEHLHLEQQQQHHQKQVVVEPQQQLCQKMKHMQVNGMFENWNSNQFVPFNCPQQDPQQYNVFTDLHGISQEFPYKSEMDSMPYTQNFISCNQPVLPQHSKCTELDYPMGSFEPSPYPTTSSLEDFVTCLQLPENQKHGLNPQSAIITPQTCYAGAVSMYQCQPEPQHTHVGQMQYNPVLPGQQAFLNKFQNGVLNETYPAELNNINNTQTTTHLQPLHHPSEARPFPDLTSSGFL
In short: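 A multiplexed format paired cell viability (CellTiter-Fluor fluorescence) with AhR-dependent luciferase output (ONE-Glo luminescence) in the same wells of HepG2 DRE-luc cells after 24 h compound exposure at 37C.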

[17] = qHTS assay to identify small molecule antagonists of the peroxisome proliferator-activated receptor delta (PPARd) signaling pathway - cell viability counter screen (AID 743213); further: nearly all actives have a fitted effect of over 50% in size
In short: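 In this counter screen, HEK293H cells carrying a UAS-beta-lactamase reporter are co-treated with test compounds and 300 nM L165041 (final) for 17 h at 37 C; cell viability is quantified by CellTiter-Glo luminescence.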

[18] = molecular target: Bile acid receptor (Homo sapiens) (UniProt Q96RI1); assay: qHTS assay to identify small molecule antagonists of the farnesoid-X-receptor (FXR) signaling pathway (AID 743217; active means well fitted inhibition curve with a large enough effect in the signal ratio in the repeat runs, not every such curve was filed as active; the % refers to the signal ratio)
Bile acid receptor (Homo sapiens), sequence (Q96RI1 whole entry, looked up): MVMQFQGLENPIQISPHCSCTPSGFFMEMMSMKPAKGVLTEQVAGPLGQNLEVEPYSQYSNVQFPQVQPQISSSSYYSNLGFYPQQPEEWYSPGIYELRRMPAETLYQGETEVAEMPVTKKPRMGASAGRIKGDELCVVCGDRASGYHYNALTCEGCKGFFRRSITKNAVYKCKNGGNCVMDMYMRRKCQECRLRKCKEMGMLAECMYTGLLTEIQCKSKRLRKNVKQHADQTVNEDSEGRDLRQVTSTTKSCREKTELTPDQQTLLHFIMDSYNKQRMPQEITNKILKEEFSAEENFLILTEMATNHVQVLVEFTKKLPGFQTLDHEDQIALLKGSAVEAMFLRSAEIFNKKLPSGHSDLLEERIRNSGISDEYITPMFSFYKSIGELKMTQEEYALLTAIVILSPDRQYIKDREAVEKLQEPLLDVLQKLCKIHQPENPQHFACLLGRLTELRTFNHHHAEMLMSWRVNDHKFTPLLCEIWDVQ
In short: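 Screen of the Tox21 10K library in quantitative HTS format using FXR-UAS-bla HEK 293T reporter cells. Agonist chenodeoxycholic acid, 50 uM final, added with compounds; 16 h incubation at 37 °C; beta-lactamase FRET fluorescence measured.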

[19] = molecular target: Bile acid receptor (Homo sapiens) (UniProt Q96RI1); assay: qHTS assay to identify small molecule agonists of the farnesoid-X-receptor (FXR) signaling pathway (AID 743220; active means well fitted activation curve with a large enough effect in the signal ratio in the repeat runs, not every such curve was filed as active; the % refers to the signal ratio)
In short: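 FXR-UAS-bla HEK 293T cells carrying a UAS-driven beta-lactamase reporter were plated for 5 h at 37C/5% CO2, then exposed to DMSO-dissolved Tox21 10K compounds for 16 h at 37C. A LiveBLAzer B/G FRET substrate was loaded for 2 h at room temperature before fluorescence reading.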

[20] = qHTS assay to identify small molecule agonists of the vitamin D receptor (VDR) signaling pathway - cell viability counter screen (AID 743224); further: series mostly up to about 63 µM; nearly all actives have a fitted effect of over 50% in size
In short: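 Compounds were pin-transferred onto VDR-bla cells plated 4 h earlier; following 16 h incubation at 37C, cell viability was quantified by CellTiter-Glo luminescence after 30 min at room temperature.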

Measured: Potency

Nc1nc(-c2ccccc2)c(Br)c(=O)[nH]1
not listed: [16] | [17] | [18] | [19] | [20]
inactive: all other assays above

C=CCCCCCCCCC(=O)OCCCC
not listed: [3] | [4] | [5] | [8] | [20]
inactive: all other assays above

COc1nc(N)nc2nc[nH]c12
not listed: [8] | [9] | [13] | [14] | [15] | [16] | [18] | [19]
inactive: all other assays above

C/C(CC(C)C)=N\O
not listed: [2] | [3] | [4] | [18] | [19]
inactive: all other assays above

C=CC(=O)OCC1CCCO1 (stereo not given)
not listed: [1] | [5] | [7] | [14] | [15]
inactive: all other assays above

O=[N+]([O-])c1c(Cl)cc(Cl)cc1Cl
not listed: [3] | [4] | [7] | [8] | [9] | [18] | [19]
inactive: all other assays above

CCCC(=O)OC/C=C(\C)CCC=C(C)C
not listed: [5] | [11] | [16]
inactive: all other assays above

OC1OCCOC1O (stereo not given)
not listed: [2] | [3] | [10] | [11] | [13] | [18]
inactive: all other assays above

CN(C)CC/C=C1/c2ccccc2COc2ccc(CC(=O)O)cc21
inactive: [4] | [5] | [6] | [7] | [8] | [9] | [12] | [13] | [20]
